The entries come from a sample that favours hits as a whole.
TTR transcr act – increases transthyretin transcription; SH-SY5Y TTR promoter Gaussia luciferase, luminescence; 100% = recombinant luciferase protein wells; activation, % at 16.7 µM; 92,000 compounds, 1.3% hits;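 active means activation above the mean of all tested compounds plus 3 SD, cut at about 9.5% in these data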;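 further: cells exposed to compounds for one day before reading; 0% = median of all test compound wells on the plate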
HuH7 TTR inh – counter-screen for TTR activators: TTR transcription inhibitors in HuH7 cells; inhibition, % at 16.7 µM; HuH7 TTR promoter-Gaussia luciferase reporter, luminescence; shares compounds with TTR transcr act; 1,100 compounds, 4% hits;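 active means average inhibition above the solvent-only control wells' mean plus 3 SD, cut at about 15% in these data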;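 further: 0% = cells with DMSO only and 100% = cells with inhibitor control FD; inhibitors lower well luminescence so higher value means more inhibition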
TTR act confirm – human TTR transcription activation, confirmation; activation, % at 16.7 µM; SHSY5Y TTR promoter Gaussia luciferase, luminescence; 100% = purified Lucia enzyme wells, no cells; shares compounds with TTR transcr act; 1,100 tested, under 10 active; AID 1117280;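 active means mean activation above a set limit taken from the earlier primary screen, cut at about 11% in these data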;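 further: 0% = DMSO-treated cells and 100% = recombinant Lucia luciferase without cells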
* marks the source's active call; other numbers are inactive results.

SMILES | TTR transcr act | others
CCCCCCC/C=C(\C)[C@@H](O)[C@@H](C)C(=O)N1CCC[C@@H]1C(=O)O[C@H](C(=O)O[C@@H](C)C(=O)O)[C@@H](C)CC | 1
CCOC(=O)Cc1csc(NC(=O)COc2cccc(C)c2)n1 | 0
C[C@H]1CN([C@@H](C)CO)C(=O)CCCn2nncc2CO[C@H]1CN(C)C(=O)c1cc(-c2ccccc2)on1 | 14* | HuH7 TTR inh=-7;TTR act confirm=-1
COc1ccc(NC(=O)c2cc(C)on2)cc1OC | 5
COc1cc(OC)cc(C(=O)Nc2ccccc2N2CCOCC2)c1 | -1
Clc1cccc(Nc2nc(N3CCOCC3)nc(N3CCOCC3)n2)c1 | 2
Cc1cccc(OCC(=O)OCC(=O)c2c(N)n(C)c(=O)n(C)c2=O)c1C | 0
O=C(CCc1ccccc1)NCCCN1CCOCC1 | 1
COc1ccc(-c2n[nH]c(=S)n2Cc2ccccc2)cc1OC | 2
Cc1cc(C)c(C#N)c(SCC(=O)N2CCN(Cc3ccccc3)CC2)n1 | -3
CCOC(=O)C1CCCCN1C(=O)[C@@H]1CC=C[C@@H]2CCN(c3ccccc3)C(=O)[C@@H]21 (some centres undefined) | 0
Cc1cccc(N(Cc2cc3cc(C)ccc3[nH]c2=O)C(=O)c2cccs2)c1 | -2
CC(C)CCN(C(=O)c1ccncc1)c1c(N)n(Cc2ccccc2)c(=O)[nH]c1=O | 2
O=C(NCCc1c[nH]c2ccccc12)OCc1cn(Cc2cccc(C(F)(F)F)c2)nn1 | -3
CC(C)[C@@H]1OC(=O)[C@@H]2CCCN2C(=O)[C@H](C)OC(=O)[C@H](C)[C@@H](C(C)C)NC(=O)[C@@H]2CCCN2C(=O)[C@H]([C@H](C)Cc2ccccc2)NC(=O)[C@@H]2CCCN2C(=O)[C@@H](C(C)C)N(C)C1=O | 0
Cn1c2ccc(F)cc2c2ncn(Cc3ccco3)c(=O)c21 | 0
COc1ccc(S(=O)(=O)NC(N)=NCCc2ccc(OC)c(OC)c2)cc1C | 12* | HuH7 TTR inh=-11;TTR act confirm=1
CCCCCCCC(=O)N[C@H]1CC[C@@]23CCCN2C(=O)CCC[C@H]3[C@H]1C | 1
OC1(Cc2ccccc2)CCN(c2ncnc3sccc23)CC1 | -4
CCC[C@H]1[C@@H](NC(=O)c2cccnc2)CC[C@@]23CCCN2C(=O)CCC[C@@H]13 | 2
CCC(C)(C)n1nnnc1C(c1cc2cc(C)cc(C)c2[nH]c1=O)N1CCCC1 (centres undefined) | -2
COc1cc(C(=O)NC2CCCCN(Cc3ccc(Cl)cc3)C2=O)cc(OC)c1OC (centres undefined) | 0
COc1ccc(/C=C(\C#N)C(=O)OCC(=O)NC(C)c2ccccc2)cc1 (centres undefined) | 17* | HuH7 TTR inh=-12;TTR act confirm=0
CC1(c2nnnn2Cc2ccccc2)CN(S(C)(=O)=O)CC(=O)N1Cc1cccs1 (centres undefined) | -1
O=C1OCc2ccc(NC(=O)c3c(F)cccc3Cl)cc21 | 0
SMILES | TTR transcr act | others
O=S1(=O)c2c(cccc2N2CCC[C@H]2CO)OCCCN1C1CC1 | 0
Cc1cc(C)c2c(N)c(C(=O)Nc3ccccc3Cl)sc2n1 | 12* | HuH7 TTR inh=-6;TTR act confirm=-1
CCCC1CCC(C(=O)n2nc(N)c3cc4ccc(OC)cc4nc32)CC1 (centres undefined) | -1
CN(C)c1ccc(C(C(=O)NC2CCCCC2)N(Cc2ccco2)C(=O)c2snc(C(N)=O)c2N)cc1 (centres undefined) | 11* | HuH7 TTR inh=7;TTR act confirm=-1
CC(=O)CC(=O)Nc1ccc2ccccc2c1 | -1
O=C(NCCc1ccccc1)OCc1cn(Cc2cc(F)ccc2F)nn1 | 1
C[C@@H]1CN([C@@H](C)COC(=O)C(C)(C)C)C(=O)c2cc(NC(=O)Nc3ccccc3)ccc2O[C@@H](C)CCCCO[C@H]1CN(C)S(=O)(=O)c1ccc(F)cc1 | 0
C/C(=N\OC(=O)c1ccc(F)cc1)c1ccc(F)c(F)c1 | 0
Cc1cccc(NC(=O)C[n+]2cccc(C)c2)c1 | -2
CC(=O)c1c(C)nc(C)nc1NC(=O)Cc1ccccc1 | 1
COc1ccc(NC(=O)c2cc(C)on2)cc1 | 13* | HuH7 TTR inh=7;TTR act confirm=-1
Cc1ccc([C@H]2C[C@H](n3cc(-c4ccc(F)cc4)nn3)[C@@H](O)CN2C(=O)C2CCCCC2)cc1 | 6
CN(Cc1ccccc1)C(=O)OCc1cn(Cc2cccc(Cl)c2)nn1 | -2
O=C1NC(=O)N(Cc2ccccc2)CC1Br (centres undefined) | 0
CC1(C)CC(=O)C2=C(C1)OC(N)=C(C#N)[C@@H]2c1ccccc1[N+](=O)[O-] | 0
NS(=O)(=O)c1ccc(Cc2ncc(C(F)(F)F)cc2Cl)s1 | 1
CC(C)(C)CCN1C[C@@H]2C(CNC(=O)c3cc(Cl)cc(Cl)c3)[C@@H]2C1 (some centres undefined) | -2
CCCCn1c(N)c(N(CC(C)C)C(=O)Cn2c(=O)oc3ccccc32)c(=O)[nH]c1=O | -1
CCSc1nc2sc3c(c2c(=O)n1-c1ccccc1C)CCN(C)C3 | -1
COc1cc(OC)cc(C(=O)N2CCN(C3CCCCC3)CC2)c1 | 6
CCC(c1nnc(SCC(=O)Nc2ccc(S(N)(=O)=O)cc2)n1Cc1ccccc1)N(C)C (centres undefined) | 1
CCCn1nc(C(=O)NNC(=O)C2CSC3(C)CCC(=O)N23)c2ccccc2c1=O (centres undefined) | -2
COc1ccccc1-n1cnc2c(c1=O)c1nc3ccccc3nc1n2CCc1ccccc1 | 1
O=C(NC(=O)c1ccccc1F)OCc1ccc(Cl)cc1Cl | 20* | HuH7 TTR inh=-14;TTR act confirm=1
COc1ccc(S(=O)(=O)N2CCN(Cc3ccccc3OC)CC2)cc1 | -1
SMILES | TTR transcr act | others
Cn1ccc2c(-c3ccc(F)cc3)cc3c(c21)C1CCC3C1 (centres undefined) | 1
NC(=O)c1nsc(C(=O)N(Cc2cccnc2)C(C(=O)NC2CCCC2)c2ccc(F)cc2)c1N (centres undefined) | 0
O=C(Nc1ccccc1)Nc1csc2ccccc12 | -1
Cc1ccc(C(=O)c2ccccc2C(=O)OCC(=O)Nc2cccc([N+](=O)[O-])c2)cc1 | -2
N#Cc1ccc(Cn2ccc3ccc(-c4ccc5ccn(C(=O)c6ccccc6)c5c4)cc32)cc1 | 0
Oc1ccccc1NCC(O)Cn1ccc2ccccc21 (centres undefined) | 11* | HuH7 TTR inh=5;TTR act confirm=-1
O=C(O)CCc1ccccc1OC(=O)c1ccccc1 | 1
Cc1cc(C(=O)N2CCc3ccccc32)n(-c2ccccc2)n1 | 10* | HuH7 TTR inh=21*;TTR act confirm=11*
COc1cc(NS(=O)(=O)c2ccc(NC(=S)NC(C)=O)cc2)nc(OC)n1 | 17* | HuH7 TTR inh=-20;TTR act confirm=-1
CC(/C=C/c1ccccc1)=N/NC(=O)C(O)c1ccccc1 (centres undefined) | 3
O=S1(=O)c2c(cccc2N2CC[C@H](O)C2)OCCCN1C1CC1 | 0
COC(=O)[C@]12C[C@H](CC(=O)NCCC(C)C)C(=O)N(Cc3cccc4ccccc34)C1=C[C@H](C(C)(C)C)O[C@@H]2C | -2
CCC(Sc1nc(N)c(NC(=O)c2ccc(Br)o2)c(=O)[nH]1)C(=O)O (centres undefined) | 12* | HuH7 TTR inh=-10;TTR act confirm=0
COC(=O)[C@]12CCCCC=C1N(Cc1ccc(OC)cc1)C(=O)[C@@H]2CC(=O)N1CCOCC1 | 1
CCCCCCCC(=O)NC1=NC(=O)C(C)(C)S1 | 13* | HuH7 TTR inh=3;TTR act confirm=1
O=S(=O)(NCc1csc(-c2cccnc2)n1)c1ccc(Br)cc1 | 1
O=C(Cc1n[nH]c(=O)c2ccccc12)Nc1ccc(-c2nnc3n2CCCCC3)cc1 | 1
